Source: PubChem
D1 antag: blocks dopamine activation of the human D1 receptor; activity change, negative = inhibition, % at 10 µM; hit rate 3.2% among 360,000; HEK293 TREx D1 cells, calcium flux, dopamine EC80; active compounds read low; in the data active means activity change below about -30%; further: on the % scale 0 is the no-effect control and ±100 the full control effect
Target sequence (P21728 whole entry, looked up): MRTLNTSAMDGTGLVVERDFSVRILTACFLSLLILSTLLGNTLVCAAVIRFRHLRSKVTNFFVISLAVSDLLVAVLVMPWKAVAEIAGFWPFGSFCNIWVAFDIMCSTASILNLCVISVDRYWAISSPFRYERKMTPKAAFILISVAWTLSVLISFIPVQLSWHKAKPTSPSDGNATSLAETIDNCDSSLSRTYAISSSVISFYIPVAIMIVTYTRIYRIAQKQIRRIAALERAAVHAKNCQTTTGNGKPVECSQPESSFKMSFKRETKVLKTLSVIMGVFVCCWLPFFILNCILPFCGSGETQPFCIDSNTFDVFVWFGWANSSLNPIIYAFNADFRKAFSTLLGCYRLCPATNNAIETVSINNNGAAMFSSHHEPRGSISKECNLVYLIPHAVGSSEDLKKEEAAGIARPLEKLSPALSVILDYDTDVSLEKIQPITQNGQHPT
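Tetracycline-induced HEK293 T-REx cells with force-coupled D1 receptor were loaded with a no-wash calcium dye. Compound was added after a 10 s baseline and read kinetically for 180 s; EC80 dopamine was then added and calcium flux followed another 180 s.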
D1 ag: activates the human D1 dopamine receptor. P21728. HEK293 T-REx D1 cells, calcium flux, agonist mode. activation, % at 2 µM. hit rate 1% among 360,000; in the data active means activation above about 30%; further: 0% is about no effect
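Tetracycline-induced HEK293 TREx D1 cells, force-coupled to calcium signalling, were dye-loaded with a no-wash calcium kit. Compound was pin-added after a 10 s baseline. Fluorescence was read kinetically at 1 cycle/s for 180 s, with calcium rises flagged as agonism.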
D1 potentiator: potentiators of human D1 dopamine receptor; P21728; HEK293 TREx D1 cells, calcium flux, dopamine EC20 potentiation; potentiation, % at 10 µM; hit rate 0.036% among 360,000; in the data active means potentiation above about 30%; further: 0% is about no effect
D3 antag: D3 dopamine receptor (human) antagonism; P35462; D3R cells, DiscoveRx beta-arrestin luminescence, antagonist mode; active compounds read low; max response, negative = inhibition, %; hit rate 2.5% among 360,000; AID 652054; in the data active means max response below about -50%; further: on the % scale 0 is the no-effect control and ±100 the full control effect
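Cells expressing the human receptor were seeded at 1500 cells/well, incubated overnight at 37 degrees C in 5% CO2, then exposed to library compounds with dopamine controls for 90 minutes at 37 degrees C before luminescent detection.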
DRD3 agonist: activates the human D3 dopamine receptor. P35462. D3R DiscoveRx beta-arrestin cells, luminescence, 90 min. max activation, %. hit rate 0.58% among 410,000. AID 652048; in the data active means max activation above about 30%; further: 0% is about no effect
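Agonist-mode cell screen: cells plated at 1500/well and incubated overnight at 37 °C, then exposed to library compounds for 90 min at 37 °C. Detection reagent was added for 30–60 min at room temperature, and luminescence was read.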
An asterisk follows results filed as active; u = inconclusive; x = not tested or not shown. Rows were chosen to be rich in hits. Some 6% of all compounds tested hit in one or more screens of this group.

SMILES	D1 antag	D1 ag	D1 potentiator	D3 antag	DRD3 agonist
Cc1ccc(-c2cn3nc(N4CCCC(C(=O)NCc5ccccc5F)C4)sc3n2)cc1 (centres undefined)	3	0	0	x	-5
CC1CCc2c(sc3nc(-c4cc5ccccc5oc4=O)nc(Cl)c23)C1 (centres undefined)	-3	29	0	x	8
Cc1oc(-c2ccccc2Cl)nc1CS(=O)(=O)CC(=O)NCc1ccc(F)cc1	-18	4	0	x	-18
COc1ccc(Cl)cc1NC(=O)NCC1CCN(C(=O)OC(C)(C)C)CC1	-13	4	-7	-73*	-45
Cc1c(C)n(C)c2ccc(C(=O)NCCc3ccc(Cl)cc3)cc12	-59*	5	-4	x	-6
CCc1ccccc1NC(=O)N1CCOc2ccccc21	5	0	-3	x	-15
COc1ccc2ccc3c(c2c1)N=C[C@]1(O3)N(C)c2ccccc2C1(C)C	18	-1	-11	-70*	-2
O=C(C[n+]1cc(-c2ccc(Br)cc2)n2c1CCCCC2)c1ccccc1	10	0	8	-24	-13
Cc1ccccc1-n1cnc2cc(NCc3cccs3)ccc21	-37*	6	-10	-3	1
O=C(NC1=NCCS1)c1sc2cc(Cl)cc(Cl)c2c1Cl	-34*	1	-1	-8	-9
Cc1ccccc1Cn1nnc2c(=O)[nH]c(C3CCN(C(=O)c4ccccc4)CC3)nc21	3	0	-1	x	-23
Cc1cccc(C)c1C(O)c1ncc(-c2cccc3ccccc23)[nH]1 (centres undefined)	x	x	x	-76*	1
CCCNC(=O)C1(C)CCCN(Cc2ccc3c(c2)OCO3)C1 (centres undefined)	x	x	x	-55*	-11
Cc1csc2nc(COc3ccc(NC(=O)COc4ccc(F)cc4)cc3)cc(=O)n12	-17	8	-5	x	7
COC(=O)c1cc2occc2n1Cc1nc(-c2cccc(Br)c2)oc1C	-1	2	-4	x	-8
COc1ccc(S(=O)(=O)N2CCN(Cc3nc4ccc(C)cc4o3)CC2)cc1	14	-1	1	x	0
O=P(Cc1nnco1)(c1ccccc1)c1ccccc1	13	5	2	-63*	-6
O=C(NCCCSc1ccccc1)c1cnc(Cl)c(Cl)c1	-30*	12	-7	9	0
O=C(/C=C/c1cccs1)N1CCCC1	0	0	-2	3	8
CCCCCCOC(=O)c1ccc(NC(=O)c2cc(OC)c(OC)c(OC)c2Br)cc1	x	46*	1	u	-2
CCn1cc(C(=O)O)c(=O)c2cc(F)c(N3CCNC(C)C3)c(F)c21 (centres undefined)	x	x	x	x	8
COc1ccc(C2/C=C\CN(C(=O)C3CCCC3)[C@H](Cc3ccccc3)C(=O)N2Cc2ccc(F)cc2)cc1 (some centres undefined)	-37*	5	9	-68*	-22
O=C(OCC(=O)N1CCCc2ccccc21)c1cnc(Cl)c(Cl)c1	4	41*	0	-28	1
Cc1nn(S(=O)(=O)c2ccc(C(C)C)cc2)c(C)c1S(=O)(=O)N1CCCCC1	-6	3	0	x	7
CCN(CC)c1ccc(/C=C(\C#N)C(=O)NCc2ccco2)cc1	-12	48*	-8	x	x
SMILES	D1 antag	D1 ag	D1 potentiator	D3 antag	DRD3 agonist
Cc1ccc(-n2c(=O)cc(N3CCN(c4ccccc4Cl)CC3)[nH]c2=O)cc1	-18	0	-8	x	10
COc1cc(CN2CCc3nc(N4CCN(c5ccccn5)CC4)ncc3C2)cc(OC)c1OC	-31*	8	0	x	2
Cc1cc(/C=N/NC(=O)CC#N)c(C)n1-c1ccc([N+](=O)[O-])cc1	-37*	0	-17	-7	5
COc1cc2c(cc1OC)n(CC(=O)c1ccc(F)cc1)c(=O)n1nc(CCn3nc(C)cc3C)nc21	17	0	0	x	-4
O=C(CSc1nccn1Cc1ccccc1)NCc1ccccc1Cl	-2	2	2	x	-14
C=C(C)CSc1nc2sc3c(c2c(=O)n1Cc1ccccc1)CC(C)(CC)OC3 (centres undefined)	-10	0	-2	x	-9
CCCCOc1ccc(C(=O)NCCc2cccs2)cc1	-32*	14	-2	x	x
Cc1ccc(Nc2c(-c3ccc(N4CCOCC4)cc3)nc3c(C)cccn23)cc1	-32*	3	-1	x	4
COc1cc(OC)c(NC(=O)Cn2c(=O)cc(C(F)(F)F)c3c(C)nn(C)c32)cc1Cl	-20	0	-5	x	1
Cc1ccc(NC(=O)CN2CCCCCC2)cc1Br	-7	28	8	-85*	-22
Cc1cccc(C)c1-n1nnnc1C(c1ccnc2ccccc12)N1CCN(CCN(C)C)CC1 (centres undefined)	x	x	x	-9	3
O=C(CCNS(=O)(=O)c1ccc(Cl)cc1)N1CCCCCC1	27	3	-3	-3	7
CC1Oc2ccccc2N(CC(=O)NCCN2CCOCC2)C1=O (centres undefined)	-67*	3	-11	-3	4
O=C(NCCc1c[nH]c2ccccc12)c1ccc([N+](=O)[O-])cc1	-49*	3	-9	-26	-8
O=C(CCNS(=O)(=O)c1ccc(Br)s1)Nc1ccc(Br)cc1	-8	9	-1	x	-6
Cc1cc(N)ccc1N1CCCC1	7	2	-4	-55*	-7
CN(C)c1ccc(N=Cc2nc(-c3ccccc3)oc2OC(=O)c2cccc(Cl)c2)cc1	-32*	27	-1	-4	-5
CCc1cccc(NC(=O)C(Cc2ccccc2)n2cccc2)c1 (centres undefined)	-20	1	-4	x	-8
CN1CCN(C(=O)c2cccc3c(-c4ccc(F)c(F)c4)coc23)CC1	x	x	x	-100*	-12
Cc1ccc(-c2ccc(/C=C(\C#N)C(N)=S)n2C)cc1	-51*	5	-5	-7	-6
CCCCNC(=O)/C=C/c1ccc(OC)c(Br)c1	-30*	0	-12	-21	-6
CCc1cccc(NC(=O)Cn2c(=O)n(-c3ccccc3C)c(=O)c3c2c2cc(C)ccc2n3C)c1	15	3	-1	x	2
N/C(Cc1ccc(Cl)cc1)=N\OC(=O)c1ccccc1	-6	-1	2	11	1
CSc1ccc(CN2CCN(C(=O)c3ccc([N+](=O)[O-])cc3)CC2)cc1	-60*	9	-10	-9	-10
Cn1c(CN2CCOCC2)c(C#N)c2ccccc21	9	1	1	-19	1
COc1ccc(NC(=O)NNC(=O)COc2ccc3cc(Br)ccc3c2)c(OC)c1	-32*	5	-1	29	1
CC(Oc1ccc(F)cc1)C(=O)Nc1nc(-c2ccccn2)cs1 (centres undefined)	20	-1	-4	-69*	-12
Cc1ccc(S(=O)(=O)NCCNC(=O)C2CCCNC2=O)cc1 (centres undefined)	-46*	5	-3	6	4
